According to the supplement of paper PMC11383364:
“And” between values parts separate entries of the source, which are not always exact repeats. Equal values may be shown once. ± gives the standard deviation of the averaged measurements.

tested on: SUM149; assay: percent difference in area under dose-response curve of relative cell number, RPMI vs HPLM; higher = drug relatively more effective in HPLM than RPMI (negative = less effective in HPLM); details: treatment time: 72 h; dose range: 10-point, 1 nM to 20 µM; media compared: RPMI vs HPLM

Row | Compound | percent difference in area under dose-response curve
1 | CNC(=O)c1cc(COc2nnc(Nc3ccc(Cl)cc3)c3ccoc23)ccn1 [Telatinib] | 2.16%
2 | CO[C@H]1C[C@@H]2CC[C@@H](C)[C@@](O)(O2)C(=O)C(=O)N2CCCC[C@H]2C(=O)O[C@H]([C@H](C)C[C@@H]2CC[C@@H](OP(C)(C)=O)[C@H](OC)C2)CC(=O)[C@H](C)/C=C(\C)[C@@H](O)[C@@H](OC)C(=O)[C@H](C)C[C@H](C)/C=C/C=C/C=C/1C [Deforolimus] | 2.18%
3 | Cc1c(C(=O)Nc2ccc(N3C[C@@H](C)O[C@@H](C)C3)nc2)cccc1-c1ccc(OC(F)(F)F)cc1 | -7%
4 | NC(=O)CCCSc1nc(N)nc(-c2c(Cl)cc3c4c(cccc24)COC3)n1 | -19.2%
5 | COC(=O)Nc1ccc(-c2nc(N3CCOCC3)c3cnn(C4CCN(C(=O)OC)CC4)c3n2)cc1 | 0.775%
6 | COc1cc2c(cc1O)CC[C@@H]1[C@@H]2CC[C@]2(C)[C@@H](O)CC[C@@H]12 [2_Methoxyestradiol] | 6.52%
7 | Cc1ccc(S(=O)(=O)/C=C/C#N)cc1 | 0.814%
8 | CC(C)(C#N)c1cc(Cn2cncn2)cc(C(C)(C)C#N)c1 [Anastrozole] | -1.33%
9 | COc1ccc2cc(-c3nc(-c4ccc([S+](C)[O-])cc4)[nH]c3-c3ccncc3)ccc2c1 (centres undefined) [Tie2_kinase_inhibitor] | -0.194%
10 | COc1cc2c(Oc3ccc4[nH]c(C)cc4c3F)ncnc2cc1OCCCN1CCCC1 [Cediranib] | 1%
11 | Cc1cnc(-c2cnc(NCCNc3ccc(C#N)cn3)nc2-c2ccc(Cl)cc2Cl)[nH]1 | 7.14%
12 | CSc1cccc(Nc2ncc3cc(-c4c(Cl)cccc4Cl)c(=O)n(C)c3n2)c1 | 11.7%
13 | O=c1cc(N2CCOCC2)oc2c(-c3cccc4c3sc3ccccc34)cccc12 | -2.53%
14 | CCC(C)SSc1ncc[nH]1 (centres undefined) | 3.05%
15 | Cc1nc(=O)c2cc(CN(C)c3ccc(C(=O)N[C@@H](CCC(=O)O)C(=O)O)s3)ccc2[nH]1 [Raltitrexed] | 0.127 ± 13%
16 | C[C@]1(O)C[C@@H](c2nc(-c3ccc4ccc(-c5ccccc5)nc4c3)c3c(N)nccn32)C1 [Linsitinib] | 1.93%
17 | O=C(NOCC1CC1)c1ccc(F)c(F)c1Nc1ccc(I)cc1Cl | 4.08%

Row | Compound | percent difference in area under dose-response curve
18 | CC(=O)OC[C@H]1O[C@@H]([S-])[C@H](OC(C)=O)[C@@H](OC(C)=O)[C@@H]1OC(C)=O.CCP(CC)CC.[Au+] [Auranofin] | -10.3%
19 | CCCCCCCC/C=C\CCCCCCCC(=O)NCCO [Oleylethanolamide] | 2.18%
20 | C=CCn1c(=O)c2cnc(Nc3ccc(N4CCN(C)CC4)cc3)nc2n1-c1cccc(C(C)(C)O)n1 | 0.0373%
21 | Cc1ccc(Nc2nccc(N(C)c3ccc4c(C)n(C)nc4c3)n2)cc1S(N)(=O)=O [Pazopanib] | 5.29%
22 | O=c1[nH]c(=O)n(C2CCCO2)cc1F (centres undefined) [Ftorafur] | -2.37%
23 | CCC(C)n1ncn(-c2ccc(N3CCN(c4ccc(OCC5COC(Cn6cncn6)(c6ccc(Cl)cc6Cl)O5)cc4)CC3)cc2)c1=O (centres undefined) [Itraconazole] | -12%
24 | Cc1ccc(NC(=O)c2ccc(CN3CCN(C)CC3)cc2)cc1Nc1nccc(-c2cccnc2)n1 [Imatinib_Mesylate] | -3.71%
25 | Nc1ncn([C@@H]2O[C@H](CO)[C@@H](O)[C@H]2O)c(=O)n1 [Azacitidine] | -13.8%
26 | CC(C)[C@H](C(=O)Nc1ccc(C(=O)NO)cc1)c1ccccc1 | -15.2%
27 | C#CC[C@H](c1nc2cc(Cl)ccc2c(=O)n1Nc1ccccc1)N(CCCN)C(=O)c1cccc(Cl)c1F | -7.78%
28 | CN(Cc1cnc2nc(N)nc(N)c2n1)c1ccc(C(=O)N[C@@H](CCC(=O)O)C(=O)O)cc1 [Methotrexate] | -7.17%
29 | COC1=CC(c2cc3ccccc3[nH]2)=N/C1=C\c1[nH]c(C)cc1C [Obatoclax_mesylate] | -8.47%
30 | C=CCNC1=C2C[C@@H](C)C[C@H](OC)[C@H](O)[C@@H](C)/C=C(\C)[C@H](OC(N)=O)[C@@H](OC)/C=C\C=C(/C)C(=O)NC(=CC1=O)C2=O | -27.6% and -16.3%
31 | O=C(CCCCCCC(=O)Nc1ccc([C@H]2O[C@@H](CSc3nc(-c4ccccc4)c(-c4ccccc4)o3)C[C@@H](c3ccc(CO)cc3)O2)cc1)NO [Tubacin] | -4.43%
32 | Nc1nc(Cl)nc2c1ncn2[C@@H]1O[C@H](CO)[C@@H](O)[C@@H]1F [Clofarabine] | -18.6%
33 | C/C=C/C/C=C/CCC(=O)[C@H]1O[C@H]1C(N)=O [Cerulenin] | -9.61%
34 | Nc1nccc(Oc2ccc(NC(=O)c3c[nH]cc(-c4ccc(F)cc4)c3=O)cc2F)c1Cl | -4.65%
